# Experimental data taken from PubChem BioAssay AID485336 (The Scripps Research Institute Molecular Screening Center, 2010).
# Results with a measured potency or affinity are listed apart. The source made the active and inactive calls.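 The calls were made as follows: active = average inhibition at 10 µM of 40% or more; inactive = average inhibition at 10 µM below 40%.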
# Molecular target: Krueppel-like factor 5 (Homo sapiens) (UniProt Q13887)
# Test: KLF5 protein lowering by immunoblot – western blot, chemiluminescence, DLD-1 cells, titration, orthogonal assay for KLF5 inhibitor project, late-stage follow-up (AID 485336)
# Details: DLD-1 KLF5 protein level, 24 h; series mostly up to 20 µM; inhibition: at the top concentration
# Krueppel-like factor 5 (Homo sapiens), sequence (Q13887 whole entry, looked up): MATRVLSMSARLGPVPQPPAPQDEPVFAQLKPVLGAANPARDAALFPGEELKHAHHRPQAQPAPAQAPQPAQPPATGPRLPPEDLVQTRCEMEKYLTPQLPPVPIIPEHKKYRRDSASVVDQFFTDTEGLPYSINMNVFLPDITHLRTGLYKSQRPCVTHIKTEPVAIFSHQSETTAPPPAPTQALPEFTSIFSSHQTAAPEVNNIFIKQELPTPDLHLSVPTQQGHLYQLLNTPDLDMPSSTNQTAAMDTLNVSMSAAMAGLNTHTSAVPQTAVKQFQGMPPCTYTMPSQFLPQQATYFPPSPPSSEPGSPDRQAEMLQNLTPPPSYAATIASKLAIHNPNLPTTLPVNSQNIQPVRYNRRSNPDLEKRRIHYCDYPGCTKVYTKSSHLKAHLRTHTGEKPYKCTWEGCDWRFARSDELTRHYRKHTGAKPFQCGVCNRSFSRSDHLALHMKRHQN
row,Compound,inhibition
1,CCOC(=O)c1sc(NC(=O)c2ccc3ncsc3c2)nc1C,-11.7% (inactive)
2,COC(=O)c1ccc2nc(Nc3nc4ccc(F)cc4s3)sc2c1,13.5% (inactive)
3,Cc1ccc2nc(NC(=O)CCCc3nc4ccccc4s3)sc2c1,13.5% (inactive)
4,CCCc1ccc(-c2ccc(/C=C/C(=O)O)cc2)nc1,4.12% (inactive)
5,CCOC(=O)c1sc(NC(=O)c2cc3c(s2)CCC(C)C3)nc1C (stereo not given),-2.2% (inactive)
